V-ATPase pH: yeast V-ATPase proton transport regulation by pHLuorin | S. cerevisiae, pHLuorin cytosolic pH fluorescence | response, % at 10 µM | 350,000 compounds, 0.37% hits | AID 504577; in the data active = response mostly above about 7.3%, no sharp cut-off; inactive = mostly below about 5.4%; also: actives read high
PG9 Ab binder: PG9 antibody binding by small molecule | TR-FRET gp120-PG9 antibody binding | inhibition, % at 6.7 µM | 360,000 compounds, 0.43% hits; in the data active = inhibition above about 8.5%
GC-B act: GC-B (human) receptor activation; AID 1920062; activation, % at 10 µM; HEK293-GC-B cells, CNP EC30, cGMP TR-FRET; 0% at EC30 CNP, 100% saturating CNP; 370,000 compounds, 0.11% hits;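 active = activation at 10 µM reaching about 35% in either raw or pattern-adjusted values, limit read from the data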
GC-A act: GC-A (human) enzyme activation; HEK293 GC-A cells, cGMP TR-FRET, EC30 ANP; 0% at EC30 ANP, 100% saturating ANP; activation, % at 10 µM; 370,000 compounds, 0.14% hits; in the data active = activation above about 40%
NR1D1 modulator: modulators of human Rev-erb alpha DNA binding; P20393; Rev-erbα–FITC-DNA binding, fluorescence polarization, 90 min; activity, % at 10 µM; 370,000 compounds, 0.79% hits;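 active = activity above about 14%, limit read from the data; passing the limit was not always enough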;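 also: 0% = DMSO wells with 35 nM protein and 100% = DMSO wells with 750 nM protein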
Target sequence (P20393 whole entry, looked up): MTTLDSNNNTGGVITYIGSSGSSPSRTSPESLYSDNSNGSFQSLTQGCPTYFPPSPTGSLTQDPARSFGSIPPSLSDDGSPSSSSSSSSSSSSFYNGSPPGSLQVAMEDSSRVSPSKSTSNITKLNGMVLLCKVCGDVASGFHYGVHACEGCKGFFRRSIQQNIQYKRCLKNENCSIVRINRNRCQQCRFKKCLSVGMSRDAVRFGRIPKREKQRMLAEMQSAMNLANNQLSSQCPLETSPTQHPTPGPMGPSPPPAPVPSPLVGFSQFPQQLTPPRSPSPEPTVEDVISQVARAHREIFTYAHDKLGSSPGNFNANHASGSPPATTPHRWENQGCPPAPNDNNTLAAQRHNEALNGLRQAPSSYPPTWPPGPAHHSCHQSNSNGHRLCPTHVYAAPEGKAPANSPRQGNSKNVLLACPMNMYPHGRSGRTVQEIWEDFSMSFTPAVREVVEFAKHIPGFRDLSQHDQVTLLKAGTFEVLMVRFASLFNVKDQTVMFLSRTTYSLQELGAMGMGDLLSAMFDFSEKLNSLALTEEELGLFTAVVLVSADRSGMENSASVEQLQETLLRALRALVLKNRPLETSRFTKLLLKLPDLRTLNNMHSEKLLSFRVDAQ
V-ATPase pH SP: modulates yeast V-ATPase proton transport; S. cerevisiae pHLuorin cytosolic pH; 980 compounds, 2% hits; shares compounds with V-ATPase pH; response, % at 10 µM; AID 602197; in the data active = response above about 24%;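 also: plate controls were vehicle wells for no effect and positive control wells for full effect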
The depositor's hits bear a star; · = not tested or not shown; ! = a repeat was not active. Rows were chosen to be rich in hits. Some 1.6% of all compounds tested hit in one or more screens of this group.

SMILES	V-ATPase pH	PG9 Ab binder	GC-B act	GC-A act	NR1D1 modulator	V-ATPase pH SP
CCOc1nc(-c2ccc(OC)cc2)ccc1-c1noc(C)n1	-1	-4	-10	-7	-2	·
COc1ccc(COc2cc(-c3cccc(OC)c3)nc3ccc(NC(=O)c4ccc(C)cc4)cc23)cc1	1	-1	26	24	0	·
C[C@H](CO)N1C[C@H](C)[C@@H](CN(C)Cc2ccccc2)Oc2c(NS(=O)(=O)c3ccccc3)cccc2C1=O	5	-2	-5	2	-4	·
CCC(=O)OCC(=O)[C@@]1(OC(=O)CC)[C@@H](C)CC2C3CCC4=CC(=O)C=C[C@]4(C)[C@@]3(F)[C@@H](O)C[C@@]21C (stereo partly specified)	·	·	·	·	-7	·
Cc1ccc(C(=O)NNC(=O)CCn2nnc3ccccc32)cc1	11*	2	2	3	-2	4
COc1ccc(NC(=O)Cn2c(=O)n(-c3ccccc3)c(=O)c3sccc32)c(OC)c1	0	2	-2	-1	-5	·
CN(CCOc1ccc(-c2ccn(S(=O)(=O)c3ccc(Cl)cc3)n2)cc1)c1ccccn1	10*	1	1	3	2	1
CSc1ncccc1C(=O)N1CCN(S(=O)(=O)c2ccc3ccccc3c2)CC1	10*	0	-10	-23	9	1
COc1ccc(-n2c(SCC(=O)N(CC(C)C)CC(C)C)nnc2-c2ccncc2)cc1	·	·	0	0	-5	·
NC(=O)C(c1ccccc1)(c1ccccc1)[C@H]1CCN(CCc2ccc3c(c2)CCO3)C1	·	·	·	·	8	·
O=C(Cc1n[nH]c(=O)c2ccccc12)OCC(=O)c1ccc2c(c1)OCCO2	12*	1	-4	4	8	-1
Cc1c(NC(=O)c2cccc(NC(=O)COc3ccccc3C#N)c2)c(=O)n(-c2ccccc2)n1C	15*	-2	8	3	-8	0
CCCCCCCCN1C(=O)[C@@H](CC(=O)NCCCOC)C[C@@]2(C(=O)OC)C1=C[C@H](COCc1ccccc1)O[C@@H]2C	·	·	9	-1	0	·
COc1ccc(NS(=O)(=O)c2ccc(C)c(C(=O)NCC(c3ccco3)N3CCCCC3)c2)cc1 (stereo unspecified)	9.9*	0	6	-3	-3	-2
CCN1CCN(C(=O)c2cc(-c3cccnc3)nc3ccc(Br)cc23)CC1	3	7	0	5	7	·
COc1ccc(N(CC(=O)Nc2cccc3ccccc23)S(C)(=O)=O)cc1	8.5*	0	-6	-7	-3	-1
COc1ccc(N2C(=NC(=O)c3ccccc3)SC3CS(=O)(=O)CC32)cc1 (stereo unspecified)	-3	-2	-5	-8	4	·
Cc1n[nH]c(=S)n1Cc1ccccc1	9.8*	1	-3	-2	-3	-7
O=C(O)c1ccc(CS(=O)(=O)Cc2ccccc2F)o1	9.0*	-2	1	-2	-2	0
COC(=O)[C@@H]1N=C(c2ccc(OC)cc2)O[C@]12C(=O)N(Cc1cn(-c3ccccc3)nn1)c1cccc(Cl)c12	·	·	8	1	5	·
CCOC(=O)c1ccc(NC(=O)COc2ccc(CNCCO)cc2OCC)cc1	2	1	-4	-1	-1	·
N/C(=N\O)c1ccc(N2CCN(c3ncccc3C(F)(F)F)CC2)nc1	26*	-2	2	1	1	1
CC(C)(C)c1cc(C(=O)N/N=C/c2cc3c(cc2Br)OCO3)n[nH]1	11*	-3	1	-7	2	6
COC(=O)C1=C[C@@H]([C@@H](C)[C@H](OC)c2ccccc2Br)[C@@H]2OCCC[C@H]12	·	·	-13	0	-5	·
COC(=O)[C@]12C[C@H](CC(=O)NCCc3ccccc3OC)C(=O)N(CCc3ccc(OC)c(OC)c3)C1=C[C@H](COCc1ccccc1)O[C@@H]2C	·	·	-4	-6	6	·
SMILES	V-ATPase pH	PG9 Ab binder	GC-B act	GC-A act	NR1D1 modulator	V-ATPase pH SP
O=[N+]([O-])O[C@@H]1CO[C@H]2[C@@H]1OC[C@@H]2O	·	·	·	·	-10	·
C=CCNC(=O)c1ccc(-c2nc(-c3ccc(Cl)c(Cl)c3)cs2)cc1	-3	-2	-9	2	-2	·
CN(C)S(=O)(=O)c1ccc(C(=O)Nc2ccc(Cl)cc2)cc1	0	4	1	4	-9	·
CC(C)c1ccc(S(=O)(=O)c2nnn3c2nc(NCC2CCCO2)c2ccccc23)cc1 (stereo unspecified)	1	·	·	·	·	·
COc1ccc([C@H]2OC(=O)C[C@@H]2C(=O)N2CCN(c3ccccc3F)CC2)cc1OC	·	·	11	2	-10	·
CCc1nnc(NC(=O)c2ccc(-c3cc(C(F)(F)F)ccc3Cl)o2)s1	-1	-1	0	0	10	·
CC(C)(C)NC(=O)C(c1cccnc1)N(C(=O)c1cnc[nH]1)c1ccc(C(C)(C)C)cc1 (stereo unspecified)	·	·	0	-6	15	·
CCOc1ccc(-n2c(SCC(=O)Nc3ccc(S(=O)(=O)Nc4cc(C)nc(C)n4)cc3)nnc2-c2ccc(OC)cc2)cc1	·	·	4	0	2	·
Cc1ccc(C(=O)NNC(=O)c2ccco2)cc1	17*	0	4	0	1	0
COc1cccc(C2C(C(=O)OCc3ccccc3)=C(C)Nc3ncnn32)c1OC (stereo unspecified)	8.5*	1	-1	-5	-4	-2
COc1ccccc1C(=O)NCCC(=O)NCCC12CC3CC(CC(C3)C1)C2	11*	1	2	1	-5	-6
Cc1ccc(S(=O)(=O)N2CC=C(c3c(C)n(C)c4ccccc34)CC2)cc1	-2	-1	3	-1	4	·
CCc1sc(C(=O)NCc2ccco2)cc1C	12*	0	0	-1	2	2
Cc1n[nH]c(C)c1CS(=O)(=O)c1ccccc1	7.3*	1	4	0	3	1
CCc1nc(SCC(=O)Nc2nnc(CC)s2)c2c(C)c(C)sc2n1	4	1	-5	-2	3	·
O=C(OCCCCSc1nnc(-c2cccc3ccccc23)o1)c1ccc(F)cc1	·	·	-6	-3	1	·
COc1ccc(-n2c(SCC(=O)Nc3ccc(S(=O)(=O)Nc4nccs4)cc3)nnc2-c2ccccc2)cc1	·	·	-4	-1	-7	·
COc1ccc(OC[C@@H](O)CN2CCC(C(O)(c3ccccc3)c3ccccc3)CC2)cc1	·	·	-10	-16	-7	·
CC1CCCCC1N(C(=O)c1cc(C2CC2)on1)C1CCCCCC1 (stereo unspecified)	·	·	-4	-7	5	·
CCOC(=O)[C@@]12CN(C(=O)OC(C)(C)C)CC=C1N(Cc1ccc(OC)cc1)C(=O)[C@H]2CC(=O)NCc1cccs1	·	·	-5	-3	4	·
COc1ccc(-n2c(SCC(=O)NCC3CCCO3)nc3n[nH]c(C)c3c2=N)cc1 (stereo unspecified)	0	0	-3	-4	-6	·
CCOC(=O)c1ccc(NC(=O)COc2ccccc2CNCCc2ccccc2)cc1	14*	-2	-10	-17	-13	-1
Cc1occc1C(=O)N/N=C/c1sc(N2CCOCC2)nc1-c1ccccc1	10*	3	-8	-2	3	1
CC(=O)c1ccc(NC(=O)NC2CCCCN(Cc3ccc(Cl)cc3)C2=O)cc1 (stereo unspecified)	·	·	-2	0	9	·
N#CCC[C@H]1CC[C@]2(CCCN(Cc3cccc4ccccc34)C2)O1	·	·	-4	-4	3	·

Assay outcomes deposited in PubChem BioAssay by several laboratories.
